# ± gives the standard deviation of the averaged measurements. About 6,500 targets were measured; listed, in parts, are those with the largest changes and a random draw of the rest.
# Assays:
# Assay in all cases: NP40-soluble protein abundance relative to vehicle (solubility fold change) (ratio); higher = more soluble protein in presence of ATP
# [1] = biological target: T1, GBP1 (UniProt P32455)
# T1 sequence (whole entry): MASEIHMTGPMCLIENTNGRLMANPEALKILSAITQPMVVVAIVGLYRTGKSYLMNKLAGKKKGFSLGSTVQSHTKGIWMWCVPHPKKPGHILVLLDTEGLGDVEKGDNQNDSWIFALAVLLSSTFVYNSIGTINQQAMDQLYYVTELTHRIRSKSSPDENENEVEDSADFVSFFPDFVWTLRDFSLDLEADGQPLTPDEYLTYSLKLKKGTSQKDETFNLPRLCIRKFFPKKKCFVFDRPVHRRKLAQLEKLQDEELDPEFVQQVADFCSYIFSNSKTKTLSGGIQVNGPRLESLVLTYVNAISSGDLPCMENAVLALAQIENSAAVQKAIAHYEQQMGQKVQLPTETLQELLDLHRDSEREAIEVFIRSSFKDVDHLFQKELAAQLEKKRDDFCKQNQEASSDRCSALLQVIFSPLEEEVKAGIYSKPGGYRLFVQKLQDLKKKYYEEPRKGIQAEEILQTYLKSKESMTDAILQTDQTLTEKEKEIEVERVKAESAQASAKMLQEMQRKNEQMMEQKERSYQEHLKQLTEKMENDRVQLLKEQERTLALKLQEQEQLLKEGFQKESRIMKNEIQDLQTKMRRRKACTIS
# How it was run: (§1)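 Values are fold changes against the detergent-processed vehicle, based on vsn-normalised intensities. Jurkat crude lysate was treated at eight concentrations from 0.1 to 10 mM (10 min at room temperature, then 3 min at 37 °C), solubilised with 0.8% NP40 and benzonase, ultracentrifuged and analysed by TMT-labelled LC-MS/MS over three independent experiments.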
# [2] = biological target: T2, NKTR (UniProt P30414)
# T2 sequence (whole entry): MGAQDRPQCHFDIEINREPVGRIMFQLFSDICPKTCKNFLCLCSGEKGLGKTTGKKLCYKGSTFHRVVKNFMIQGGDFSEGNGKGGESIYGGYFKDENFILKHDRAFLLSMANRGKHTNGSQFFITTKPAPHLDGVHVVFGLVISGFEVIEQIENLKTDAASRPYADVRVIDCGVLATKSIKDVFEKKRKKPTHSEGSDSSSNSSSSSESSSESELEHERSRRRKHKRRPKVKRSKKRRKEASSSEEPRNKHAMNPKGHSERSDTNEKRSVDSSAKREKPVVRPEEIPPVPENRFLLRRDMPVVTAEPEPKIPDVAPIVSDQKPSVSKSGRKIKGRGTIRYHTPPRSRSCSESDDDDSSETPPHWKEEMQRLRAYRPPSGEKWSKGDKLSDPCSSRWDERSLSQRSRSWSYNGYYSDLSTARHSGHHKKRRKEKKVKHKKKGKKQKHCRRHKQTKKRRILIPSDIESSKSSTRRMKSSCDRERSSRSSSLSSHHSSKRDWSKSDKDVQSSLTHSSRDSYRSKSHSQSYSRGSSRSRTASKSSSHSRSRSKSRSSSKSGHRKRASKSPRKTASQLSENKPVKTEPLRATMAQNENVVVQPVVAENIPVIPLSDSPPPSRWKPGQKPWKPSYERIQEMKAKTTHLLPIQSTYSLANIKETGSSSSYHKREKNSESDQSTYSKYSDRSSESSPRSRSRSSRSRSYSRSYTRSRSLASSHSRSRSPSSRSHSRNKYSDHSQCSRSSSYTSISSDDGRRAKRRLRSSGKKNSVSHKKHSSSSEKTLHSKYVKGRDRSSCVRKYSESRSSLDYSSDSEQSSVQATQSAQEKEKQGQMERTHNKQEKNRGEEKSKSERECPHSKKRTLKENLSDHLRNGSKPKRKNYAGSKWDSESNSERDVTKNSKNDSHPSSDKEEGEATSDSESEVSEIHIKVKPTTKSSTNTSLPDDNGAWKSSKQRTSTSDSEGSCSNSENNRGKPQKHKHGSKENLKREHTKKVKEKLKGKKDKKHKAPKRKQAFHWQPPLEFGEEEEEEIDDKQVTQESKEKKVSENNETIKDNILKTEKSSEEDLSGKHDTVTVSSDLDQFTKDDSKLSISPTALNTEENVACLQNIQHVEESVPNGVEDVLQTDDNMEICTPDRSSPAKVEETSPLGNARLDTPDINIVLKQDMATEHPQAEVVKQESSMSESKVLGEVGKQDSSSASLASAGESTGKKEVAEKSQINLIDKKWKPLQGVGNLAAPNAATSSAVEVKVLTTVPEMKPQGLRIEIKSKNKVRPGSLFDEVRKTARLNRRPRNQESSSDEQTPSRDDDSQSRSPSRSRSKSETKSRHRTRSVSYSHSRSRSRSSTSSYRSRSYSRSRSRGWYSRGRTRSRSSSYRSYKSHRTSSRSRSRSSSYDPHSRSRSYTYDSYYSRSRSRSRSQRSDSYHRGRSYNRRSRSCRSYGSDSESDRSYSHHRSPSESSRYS
# How it was run: as §1
# [3] = biological target: T3, SEC24C (UniProt P53992)
# T3 sequence (whole entry): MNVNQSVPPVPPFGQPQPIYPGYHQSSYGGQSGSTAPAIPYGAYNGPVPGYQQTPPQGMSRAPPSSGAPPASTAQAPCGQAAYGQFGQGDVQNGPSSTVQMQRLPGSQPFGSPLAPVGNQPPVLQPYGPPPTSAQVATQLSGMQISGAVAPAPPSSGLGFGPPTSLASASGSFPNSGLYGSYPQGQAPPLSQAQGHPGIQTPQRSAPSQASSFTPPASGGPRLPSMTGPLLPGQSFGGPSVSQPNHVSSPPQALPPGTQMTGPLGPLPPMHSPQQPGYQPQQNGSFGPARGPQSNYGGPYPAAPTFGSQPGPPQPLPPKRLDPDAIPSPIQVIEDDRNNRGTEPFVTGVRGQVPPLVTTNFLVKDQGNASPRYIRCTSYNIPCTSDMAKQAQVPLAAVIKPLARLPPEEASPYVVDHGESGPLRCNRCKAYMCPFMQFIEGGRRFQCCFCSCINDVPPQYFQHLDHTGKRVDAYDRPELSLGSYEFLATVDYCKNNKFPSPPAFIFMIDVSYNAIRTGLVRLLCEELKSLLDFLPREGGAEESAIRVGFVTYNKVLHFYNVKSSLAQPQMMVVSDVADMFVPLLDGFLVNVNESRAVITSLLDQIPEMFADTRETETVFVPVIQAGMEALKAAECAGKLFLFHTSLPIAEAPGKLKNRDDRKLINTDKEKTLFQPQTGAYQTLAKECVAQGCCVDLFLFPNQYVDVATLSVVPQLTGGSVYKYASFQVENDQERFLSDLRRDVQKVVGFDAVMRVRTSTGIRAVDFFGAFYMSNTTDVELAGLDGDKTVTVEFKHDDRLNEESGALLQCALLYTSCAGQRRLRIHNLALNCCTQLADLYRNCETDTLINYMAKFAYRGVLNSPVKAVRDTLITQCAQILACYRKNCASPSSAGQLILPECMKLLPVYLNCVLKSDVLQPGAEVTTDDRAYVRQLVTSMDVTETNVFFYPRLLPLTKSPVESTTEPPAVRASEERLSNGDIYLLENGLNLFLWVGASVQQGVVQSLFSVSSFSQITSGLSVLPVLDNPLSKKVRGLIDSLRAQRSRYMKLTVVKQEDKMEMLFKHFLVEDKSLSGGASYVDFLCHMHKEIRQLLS
# How it was run: as §1
# [4] = biological target: T4, SPAG7 (UniProt O75391); details: concentration: 1mM
# T4 sequence (whole entry): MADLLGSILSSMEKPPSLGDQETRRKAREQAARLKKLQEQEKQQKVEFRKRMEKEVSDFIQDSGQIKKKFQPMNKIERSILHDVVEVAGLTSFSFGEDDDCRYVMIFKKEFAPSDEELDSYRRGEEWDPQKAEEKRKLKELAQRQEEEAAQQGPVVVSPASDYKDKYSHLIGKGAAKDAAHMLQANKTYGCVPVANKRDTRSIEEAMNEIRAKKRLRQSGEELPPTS
# How it was run: as §1
structure (smiles),measurement,setting,value
Nc1ncnc2c1ncn2[C@@H]1O[C@H](COP(=O)(O)OP(=O)(O)OP(=O)(O)O)[C@@H](O)[C@H]1O [adenosine triphosphate],NP40-soluble protein abundance,[1]; concentration: 1mM,0.968 ± 0.053
same,NP40-soluble protein abundance,[1]; concentration: 2mM,0.96 ± 0.0051
same,NP40-soluble protein abundance,[1]; concentration: 4mM,0.945 ± 0.011
same,NP40-soluble protein abundance,[1]; concentration: 6mM,0.979 ± 0.015
same,NP40-soluble protein abundance,[1]; concentration: 8mM,0.922 ± 0.018
same,NP40-soluble protein abundance,[1]; concentration: 10mM,0.936 ± 0.03
same,NP40-soluble protein abundance,[2]; concentration: 1mM,1.53 ± 0.25
same,NP40-soluble protein abundance,[2]; concentration: 2mM,1.63 ± 0.19
same,NP40-soluble protein abundance,[2]; concentration: 4mM,1.68 ± 0.23
same,NP40-soluble protein abundance,[2]; concentration: 6mM,1.83 ± 0.22
same,NP40-soluble protein abundance,[2]; concentration: 8mM,1.75 ± 0.19
same,NP40-soluble protein abundance,[2]; concentration: 10mM,1.75 ± 0.22
same,NP40-soluble protein abundance,[3]; concentration: 1mM,0.99 ± 0.055
same,NP40-soluble protein abundance,[3]; concentration: 2mM,0.987 ± 0.057
same,NP40-soluble protein abundance,[3]; concentration: 4mM,0.98 ± 0.043
same,NP40-soluble protein abundance,[3]; concentration: 6mM,0.919 ± 0.095
same,NP40-soluble protein abundance,[3]; concentration: 8mM,0.981 ± 0.019
same,NP40-soluble protein abundance,[3]; concentration: 10mM,0.984 ± 0.074
same,NP40-soluble protein abundance,[4],0.972 ± 0.053

# — the supplement of paper PMC6411743
